Experimental data taken from PubChem BioAssay (NCI).
About 83,000 compounds went through this panel and 20% of them were active in at least one assay; those are over-represented in the sample as a whole.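 Compound tested at a single concentration for 48 hours in 96-well plates; a percent growth value below 10 was scored as active.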 Active and inactive are the calls of the source.

Assays:
Assay in all cases: NCI-60 one-dose screen, 48 h (100 = growth as untreated, 0 = no growth, -100 = all killed)
Conditions in all cases: 10 µM unless noted
HCT-15 colon = system: HCT-15 colon
HT29 colon = system: HT29 colon
SNB-75 CNS = system: SNB-75 CNS
SNB-19 CNS = system: SNB-19 CNS
U251 CNS = system: U251 CNS
PC-3 prostate = system: PC-3 prostate
UACC-62 melanoma = system: UACC-62 melanoma
LOX IMVI melanoma = system: LOX IMVI melanoma
SK-MEL-28 melanoma = system: SK-MEL-28 melanoma
SK-MEL-2 melanoma = system: SK-MEL-2 melanoma
EKVX NSCLC = system: EKVX NSCLC
SN12C renal = system: SN12C renal
UO-31 renal = system: UO-31 renal
TK-10 renal = system: TK-10 renal
ACHN renal = system: ACHN renal
A498 renal = system: A498 renal
CCRF-CEM leukemia = system: CCRF-CEM leukemia
MOLT-4 leukemia = system: MOLT-4 leukemia
CAKI-1 renal = system: CAKI-1 renal
SK-MEL-5 melanoma = system: SK-MEL-5 melanoma

Measured: growth

C=CCOC(=O)C1=C(C)NC(=O)NC1c1c(Cl)n(C)c2ccccc12 (stereo not given)
active: CCRF-CEM leukemia -49.5%
inactive: HCT-15 colon 99.8% | HT29 colon 110% | SNB-75 CNS 97.8% | SNB-19 CNS 94% | U251 CNS 96.3% | PC-3 prostate 89.2% | UACC-62 melanoma 90.3% | LOX IMVI melanoma 102% | SK-MEL-28 melanoma 99.6% | SK-MEL-2 melanoma 112% | EKVX NSCLC 98.2% | SN12C renal 96.9% | UO-31 renal 80.9% | TK-10 renal 102% | ACHN renal 99.7% | A498 renal 101% | MOLT-4 leukemia 98.5%

CCCCCCCCn1ccc2cc(NC(=O)Cn3cc(CN4CCN(CC)CC4)nn3)ccc21
inactive: HCT-15 colon 22.5% | SNB-75 CNS 87.5% | SNB-19 CNS 61.4% | PC-3 prostate 82.6% | SK-MEL-28 melanoma 80.5% | SK-MEL-2 melanoma 101% | EKVX NSCLC 88% | SN12C renal 64.1% | UO-31 renal 47.5% | TK-10 renal 99.2% | ACHN renal 111% | CAKI-1 renal 69.6% | A498 renal 90.5% | MOLT-4 leukemia 39.3%
active: HT29 colon -26.4% | U251 CNS 5.79% | UACC-62 melanoma -78.2% | LOX IMVI melanoma -74.5% | CCRF-CEM leukemia -41.2%

Cc1ccc(C)c(-n2c(-c3ccc(Br)cc3)csc2=NC(=O)c2ccccc2F)c1
inactive: HCT-15 colon 57.9% | HT29 colon 55.5% | SNB-75 CNS 84.6% | SNB-19 CNS 93.7% | U251 CNS 46.4% | PC-3 prostate 22.7% | SK-MEL-5 melanoma 46.9% | LOX IMVI melanoma 76.9% | SK-MEL-2 melanoma 101% | EKVX NSCLC 76.1% | SN12C renal 85.8% | UO-31 renal 108% | TK-10 renal 116% | ACHN renal 52.9% | CAKI-1 renal 76.1% | A498 renal 80.7% | CCRF-CEM leukemia 43.4% | MOLT-4 leukemia 30.5%

COc1ccc2nc3cc(Cl)ccc3c(NCCN)c2c1
inactive: SNB-75 CNS 91.6% | SK-MEL-5 melanoma 79.6% | SK-MEL-2 melanoma 98.5% | A498 renal 55.5%
active: HCT-15 colon -37.7% | HT29 colon -42.5% | SNB-19 CNS 7.75% | U251 CNS -81.4% | PC-3 prostate 6.63% | LOX IMVI melanoma -86.4% | SK-MEL-28 melanoma -65.8% | EKVX NSCLC -47.5% | SN12C renal -60.4% | UO-31 renal -19.4% | TK-10 renal -76.2% | ACHN renal -91.7% | CAKI-1 renal -96.5% | CCRF-CEM leukemia -13.3% | MOLT-4 leukemia -40.9%

O=C(N/N=C/c1ccc(Cl)cc1Cl)c1ccc2nc(-c3ccc(Cl)cc3)[nH]c2c1
inactive: SNB-75 CNS 98.4% | UACC-62 melanoma 16.8% | SK-MEL-2 melanoma 38.9% | UO-31 renal 21.6% | CAKI-1 renal 61.2% | A498 renal 56.2% | CCRF-CEM leukemia 15.5%
active: HCT-15 colon 4.69% | HT29 colon 1.67% | SNB-19 CNS 4.35% | U251 CNS -15.2% | PC-3 prostate -24.9% | SK-MEL-28 melanoma -9.23% | EKVX NSCLC 8.23% | SN12C renal -36.9% | TK-10 renal -4.33% | ACHN renal -20.2% | MOLT-4 leukemia 4.45%

CCCCCCCCn1ccc2cc(NC(=O)Cn3cc(CN4CCC(C)CC4)nn3)ccc21
inactive: SNB-75 CNS 79.1% | PC-3 prostate 43% | SK-MEL-2 melanoma 50.3% | EKVX NSCLC 79% | SN12C renal 33.5% | TK-10 renal 80.7% | ACHN renal 55.1% | CAKI-1 renal 11.3% | A498 renal 87.6%
active: HCT-15 colon -32.2% | HT29 colon -66.9% | U251 CNS -57.6% | SK-MEL-5 melanoma -23% | UACC-62 melanoma -77.8% | LOX IMVI melanoma -85.3% | SK-MEL-28 melanoma -86.9% | UO-31 renal -87.7% | CCRF-CEM leukemia -12% | MOLT-4 leukemia 3.1%

CC1=NN(c2ccc(Cl)cc2)CC1(C)N=O (stereo not given)
inactive: HCT-15 colon 27.4% | HT29 colon 28.3% | SNB-75 CNS 75.7% | U251 CNS 91.5% | PC-3 prostate 91.9% | UACC-62 melanoma 88.2% | LOX IMVI melanoma 28.1% | SK-MEL-28 melanoma 90.4% | SK-MEL-2 melanoma 105% | EKVX NSCLC 70.1% | SN12C renal 88.4% | UO-31 renal 32.8% | TK-10 renal 105% | ACHN renal 15.2% | CAKI-1 renal 60.4% | A498 renal 101% | CCRF-CEM leukemia 34% | MOLT-4 leukemia 44.6%

CCCCc1oc2ccccc2c1C(=O)c1ccc(O)cc1
inactive: HCT-15 colon 81.6% | HT29 colon 103% | SNB-75 CNS 62.4% | U251 CNS 85.8% | PC-3 prostate 73% | SK-MEL-5 melanoma 82.6% | UACC-62 melanoma 69.1% | LOX IMVI melanoma 82.7% | SK-MEL-28 melanoma 116% | SK-MEL-2 melanoma 99.8% | EKVX NSCLC 92.3% | SN12C renal 71.2% | UO-31 renal 78.3% | TK-10 renal 101% | ACHN renal 88.8% | CAKI-1 renal 68.4% | A498 renal 90.9% | CCRF-CEM leukemia 51.9% | MOLT-4 leukemia 59.7%

O=C(CCCCCCN1CC(=O)N2[C@@H](C3CCCCC3)c3[nH]c4ccccc4c3C[C@H]2C1=O)NO
active: LOX IMVI melanoma -3.25% | SN12C renal -97.1%
inactive: HCT-15 colon 115% | HT29 colon 58.9% | SNB-75 CNS 38.1% | U251 CNS 70.2% | PC-3 prostate 62.7% | SK-MEL-5 melanoma 66% | UACC-62 melanoma 35.3% | SK-MEL-28 melanoma 60.7% | SK-MEL-2 melanoma 69.2% | EKVX NSCLC 77.7% | UO-31 renal 84.8% | TK-10 renal 48.5% | ACHN renal 88.7% | CAKI-1 renal 70.8% | A498 renal 82.1% | CCRF-CEM leukemia 26.5% | MOLT-4 leukemia 10.3%

c1ccc(CCc2ccccc2-c2cc(-c3ccccc3)on2)cc1
inactive: HCT-15 colon 83.6% | HT29 colon 68.2% | SNB-75 CNS 80.5% | U251 CNS 95.3% | PC-3 prostate 89.1% | SK-MEL-5 melanoma 78.9% | UACC-62 melanoma 71.1% | LOX IMVI melanoma 92.2% | SK-MEL-28 melanoma 93.9% | SK-MEL-2 melanoma 86.4% | EKVX NSCLC 86.4% | SN12C renal 85.5% | UO-31 renal 75.5% | TK-10 renal 110% | ACHN renal 89.2% | CAKI-1 renal 92.2% | A498 renal 89% | CCRF-CEM leukemia 82.7% | MOLT-4 leukemia 73.1%

CC(C)c1ccc(C(=O)Nc2sc3cc(O)ccc3c2C#N)cc1
active: A498 renal -0.765%
inactive: HCT-15 colon 18.9% | HT29 colon 57.8% | SNB-75 CNS 22.6% | U251 CNS 29.2% | PC-3 prostate 58.6% | SK-MEL-5 melanoma 22.3% | UACC-62 melanoma 18% | LOX IMVI melanoma 25.4% | SK-MEL-28 melanoma 52.4% | SK-MEL-2 melanoma 47.6% | EKVX NSCLC 52.9% | SN12C renal 34.2% | UO-31 renal 25.1% | TK-10 renal 63.4% | ACHN renal 47.3% | CAKI-1 renal 39.6% | CCRF-CEM leukemia 12.3% | MOLT-4 leukemia 18.3%

OC(c1ccccc1)(c1ccccc1)c1ccccc1-c1ccccc1
inactive: HCT-15 colon 90.7% | HT29 colon 73.4% | SNB-75 CNS 94.1% | U251 CNS 92.8% | PC-3 prostate 86% | SK-MEL-5 melanoma 96.4% | UACC-62 melanoma 79.2% | LOX IMVI melanoma 87.2% | SK-MEL-28 melanoma 109% | SK-MEL-2 melanoma 103% | EKVX NSCLC 115% | SN12C renal 89% | UO-31 renal 78.5% | TK-10 renal 89.8% | ACHN renal 99% | A498 renal 81.5% | CCRF-CEM leukemia 92.9% | MOLT-4 leukemia 84%

O=C1/C=C/[C@@H](O)[C@@H]2C[C@@H](O)C[C@H]2/C=C/CCC[C@H](CCOCc2ccccc2)O1
active: HCT-15 colon 8.84% | HT29 colon -23.2% | LOX IMVI melanoma -59.7% | SK-MEL-2 melanoma -24.1% | EKVX NSCLC 1.3% | ACHN renal 5.36% | CAKI-1 renal -28.2% | A498 renal -28.5% | MOLT-4 leukemia 7.56%
inactive: SNB-75 CNS 33.2% | SNB-19 CNS 33.1% | U251 CNS 18.4% | PC-3 prostate 16.5% | SN12C renal 10.6% | UO-31 renal 12.2% | CCRF-CEM leukemia 27.5%

Cn1cc(-c2nc(-c3c[nH]c4ccncc34)cs2)c2cc(Br)ccc21
active: HCT-15 colon -85.4% | HT29 colon -81.9% | SNB-75 CNS -97% | U251 CNS -84.1% | PC-3 prostate -86.4% | SK-MEL-5 melanoma -47.9% | UACC-62 melanoma -86.7% | LOX IMVI melanoma -90% | SK-MEL-28 melanoma -91.3% | SK-MEL-2 melanoma -57.7% | EKVX NSCLC -75.3% | SN12C renal -74.4% | UO-31 renal -91.2% | TK-10 renal -84% | ACHN renal -98.9% | CAKI-1 renal -77.2% | A498 renal -78% | CCRF-CEM leukemia -43.4% | MOLT-4 leukemia -66.4%

Cc1ccc(C(=O)c2ccc(CC(=O)N/N=C/c3ccc(O)cc3O)n2C)cc1
inactive: HCT-15 colon 16.8% | HT29 colon 64% | SNB-75 CNS 31.1% | SNB-19 CNS 49.4% | U251 CNS 37.6% | PC-3 prostate 61.1% | LOX IMVI melanoma 18.8% | SK-MEL-28 melanoma 46.4% | SK-MEL-2 melanoma 59.5% | EKVX NSCLC 34.2% | SN12C renal 55.7% | UO-31 renal 19.8% | TK-10 renal 52.9% | ACHN renal 16.5% | CAKI-1 renal 46.6% | A498 renal 87.4% | CCRF-CEM leukemia 16.8% | MOLT-4 leukemia 12.6%

COc1ccc(-c2cc(-c3ccc(OC)cc3)nc(NCCCNc3ccnc4cc(Cl)ccc34)n2)cc1
active: HCT-15 colon -77% | HT29 colon -59.6% | LOX IMVI melanoma -95% | SN12C renal -62.3% | CCRF-CEM leukemia 3.08% | MOLT-4 leukemia 1.68%
inactive: SNB-75 CNS 112% | U251 CNS 70.7% | PC-3 prostate 61.5% | SK-MEL-5 melanoma 22.7% | UACC-62 melanoma 91.8% | SK-MEL-28 melanoma 37.5% | SK-MEL-2 melanoma 83.9% | EKVX NSCLC 80.4% | UO-31 renal 48.9% | TK-10 renal 127% | ACHN renal 96.2% | CAKI-1 renal 75.3% | A498 renal 23.2%
